Measurements reported in PubChem BioAssay (NCI).
About 83,000 compounds went through this panel and 20% of them were active in at least one assay; those are over-represented in the sample as a whole.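 96-well plates, one dose, 48 hours. Percent growth reported; active if below 10.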 Values without a mark were called inactive. Calls of active or inactive are those of the source.

Tests used:
Test in all cases: NCI-60 one-dose screen, 48 h (100 = growth as untreated, 0 = no growth, -100 = all killed)
Details in all cases: 10 µM unless noted
MOLT-4 leukemia = tested on: MOLT-4 leukemia
SR leukemia = tested on: SR leukemia
RPMI-8226 leukemia = tested on: RPMI-8226 leukemia
OVCAR-8 ovarian = tested on: OVCAR-8 ovarian
OVCAR-5 ovarian = tested on: OVCAR-5 ovarian
OVCAR-4 ovarian = tested on: OVCAR-4 ovarian
SK-OV-3 ovarian = tested on: SK-OV-3 ovarian
OVCAR-3 ovarian = tested on: OVCAR-3 ovarian
HS 578T breast = tested on: HS 578T breast
IGROV1 ovarian = tested on: IGROV1 ovarian

| Compound | growth (MOLT-4 leukemia) | growth (SR leukemia) | growth (RPMI-8226 leukemia) | growth (OVCAR-8 ovarian) | growth (OVCAR-5 ovarian) | growth (OVCAR-4 ovarian) | growth (SK-OV-3 ovarian) | growth (OVCAR-3 ovarian) | growth (HS 578T breast) | growth (IGROV1 ovarian) |
| --- | --- | --- | --- | --- | --- | --- | --- | --- | --- | --- |
| Cc1c(C)c([N+](=O)[O-])c(C)c(C)c1[N+](=O)[O-] | 100% | 93% | 106% | 95.7% | 93.8% | 98.2% | 117% | 118% | 118% |  |
| C#Cc1ccc2c(c1)C(c1ccccc1F)=NCC(=O)N2C | 42.8% | 37.8% | 71.9% | 63.9% | 85.5% | 84.9% | 34% | 12.1% | 64.1% |  |
| O=C(O)C(Cl)(Cl)C(F)(F)F | 112% | 122% | 108% | 112% | 103% |  | 110% | 101% | 95.9% | 104% |
| COC(=O)C1OC(Oc2ccc(N(CCCl)CCCl)cc2)C(OC(C)=O)C(OC(C)=O)C1OC(C)=O (stereo unspecified) | 37.3% | 4.19% (active) | 96.6% | 84.8% | 90.4% | 87.7% | 96.7% | 94.2% | 102% |  |
| CCCCCCCC[N+](C)(CCCCCCCC)CCCCCCCC | 37.4% | 28.1% | 44.2% | -100% (active) | -100% (active) | -94.1% (active) | -97.8% (active) | -100% (active) | -66.6% (active) |  |
| O=C1OCCC1Br (stereo unspecified) | 107% | 92.3% | 97.2% | 96.2% | 104% |  | 99.4% | 112% |  | 110% |
| Fc1ccc(C2=CCNCC2)cc1 | 106% | 114% | 122% | 100% | 82.3% | 111% | 104% | 102% | 114% |  |
| Nc1ccc2c(c1)Cc1cc(Br)ccc1-2 | 71% | 84.6% | 79.8% | 107% | 110% |  | 101% | 114% | 111% | 104% |
| CN1C(=O)C(=Cc2cn(Cc3ccccc3)c3ccccc23)C(=O)N(C)C1=O | 96.8% | 68.6% | 35.9% | 90.5% | -6.96% (active) | 49.8% | 51.8% | 71.2% | 86.8% |  |
| O=C1C=C(N2C3C4CCC(C4)C32)C(=O)C=C1c1ccccc1 (stereo unspecified) | 2.18% (active) | 0.878% (active) | 53.1% | 72.4% | 102% | 48% | 88.9% | 74.5% | 102% |  |
| COc1ccc(C(=O)c2sc3nc4c(cc3c2N)N2CCC4CC2)cc1OC | 77.3% | 83.4% | 51.4% | 85.7% | 107% |  | 96.2% | 100% | 100% | 104% |
| O=[N+]([O-])c1cc([N+](=O)[O-])c(Cl)cc1Cl | -21% (active) | -31.3% (active) | -50.2% (active) | -26.8% (active) | -69.1% (active) | -99% (active) | 104% | -98% (active) | -27.6% (active) |  |
| C=CC[Se]C(=O)c1ccccc1OC(C)=O | 14.7% | 6.08% (active) | -22.8% (active) | -12.8% (active) | -32.1% (active) |  | -28.8% (active) | 2.36% (active) | -8.17% (active) | 18.1% |
| CCOC(=O)CCC(NC(=O)C(Cc1ccc(N(CCCl)CCCl)cc1)NC=O)C(=O)OCC (stereo unspecified) | 5.13% (active) |  | 30.6% | 44.5% | 42.9% | 61.4% | 135% | -17.4% (active) | 51.8% | 67.2% |
| C[Se]C(=O)c1ccccc1OC(C)=O | 54.8% |  | 88.6% | 35.1% | 54.3% | 85.3% | 118% | 55.3% | 35.3% | 46.1% |
| CC12CCC3C(CCC4Cc5[nH]c6ccccc6c5CC43C)C1CCC2O (stereo unspecified) | 21.6% |  | -20% (active) | 36.9% | 122% | 51.8% | 29.5% | -28.3% (active) | -8.19% (active) | 50.8% |
| N#C[S-].[Au+].c1ccc(CN2[CH-]N(Cc3ccccc3)C(c3ccccc3)=C2c2ccccc2)cc1 | 3.58% (active) |  | -16.4% (active) | 12.1% | 36.8% | 19.4% | -0.746% (active) | -6.54% (active) | 36.3% | 30.3% |
| CN(C)CC(C(=O)Cc1ccccc1)c1ccccc1 (stereo unspecified) | 78% |  | -4.6% (active) | 34% | 133% | 91.7% | 124% | 6.54% (active) |  | 84.8% |
| Cc1cc(NC(=O)NCc2ccc(N3C(N)=NC(N)=NC3(C)C)cc2)ccc1S(=O)(=O)F | 42% | 4.98% (active) |  | -4.46% (active) | 10.8% |  | 64.9% | 67.6% | 68.6% | -51.3% (active) |
| Cc1ccc2c(C(C[N+](=O)[O-])c3cccs3)c(-c3ccccc3)[nH]c2c1 (stereo unspecified) | 16.2% |  | 11.8% | 33% | 58.8% | 38% | 22.7% | 10.2% | -11.7% (active) | 31.4% |
| CCn1nccc1NC(=O)C(=O)c1cn(Cc2ccc(F)cc2)c2cccc(OC)c12 | 66.4% |  | 59.9% | 92.2% | 96.8% | 94.8% | 100% | 94% | 89% | 3.65% (active) |
| COc1ccc(/C=C\c2cc(OC)c(OC)c(OC)c2)cc1NC(=O)/C=C/c1ccc(OC)c(OC)c1 | 17.3% |  | 53.6% | 44.4% | 55.4% | 58.7% | -19.5% (active) | 1.59% (active) | 31.3% | 55.1% |
| CC(C)=CC1C(C(=O)OCc2cccc(Oc3ccccc3)c2)C1(C)C (stereo unspecified) | 83.3% |  | 91.7% | 100% | 101% | 97.3% | 102% | 102% | 101% | 93.1% |
| CC(C)(NC(=O)O[C@@H]1CN2CCC1CC2)c1csc(-c2ccc(F)cc2)n1 | 91.3% |  | 103% | 102% | 96.2% | 97.4% | 99.6% | 109% | 98.2% | 101% |
| N#CC1(c2ccccc2)CCN(Cc2ccccc2)CC1 | 107% |  | 77% | 104% | 98% | 113% | 107% | 101% | 96.3% | 115% |
| COc1ccc(/C=C/c2cc(OC)c(OC)c(OC)c2)cc1NC(=O)/C=C/c1ccc(F)cc1 | 13.5% |  | 51.8% | 36.7% | 57.5% | 61.4% | -29% (active) | -10.9% (active) | 5.66% (active) | 46.9% |
| CC(=O)Oc1ccccc1C(=O)NCCC[Se]C#N | 10.7% |  | 91.1% | -13.9% (active) | 83.3% | 57.2% | 32.6% | -5.3% (active) | 17.1% | 10.8% |
| CCCCCN(CCCCC)CC(O)c1cc(Cl)ccc1OC (stereo unspecified) | 34.9% |  | 0.775% (active) | 63.1% | 53.7% | 42.9% | 53.6% | 28.6% | 50.1% | 2.26% (active) |
| O=C1CC2(CC3(Cl)C(Cl)=C(Cl)C2(Cl)C3(Cl)Cl)C(=O)O1 (stereo unspecified) | 96.5% |  | 105% | 104% | 94.4% | 116% | 112% | 114% |  | 105% |
| C[C@@]12CC[C@@H](O)C[C@@H]1CC[C@H]1[C@H]2CC[C@@]2(C)[C@H](c3ccc(=O)oc3)CC[C@@]12O | -26.7% (active) |  | -14.8% (active) | -63.3% (active) | -86.2% (active) | -76.3% (active) | -11.9% (active) | -84.8% (active) | -14% (active) | -28.7% (active) |
